The subject of the assay is Noggin (protein binding on small-molecule microarray). The experiment in a line: small molecules binding Noggin protein – biochemical, 635/667 nm fluorescence, primary screen (AID 1095).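 Further: score merges 667 nm feature fluorescence with signal to noise over triplicate slides.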 Particulars: 635 nm fluorescence, higher = more signal.
Consider `CCOC(=O)C=Cc1cc(F)ccc1O`, for which the composite z-score was -0.173. Next, `[N-]=[N+]=Nc1ccccc1[C@@H]1OC(c2ccc(OCCCO)cc2)=N[C@]1(Cc1ccccc1)C(=O)NCc1ccccc1`: 0.849. `Cc1ccccc1C(O)C1C=CC2C(=O)NC(=O)C2N1Nc1ccc(Cl)cc1Cl` (stereo not given) returned a composite z-score of 0.287. In the case of `COc1ccc([Si](C)(C)[C@H]2[C@H](CCO)O[C@@]3(C(=O)N(Cc4ccccc4)c4ccc(N5CCOC5=O)cc43)[C@@H]2C)cc1`, the composite z-score worked out at 0.517. Take `COCC1C2CC[C@H]3C(OCc4ccc(OC)cc4)OC[C@]4(C)[C@H]3C2=C(CN4C(=O)OC(C)(C)C)[C@H](C)C1COC` (stereo not given in full): the composite z-score was 0.372. As to `COCCOC(=O)N1C(=O)[C@@]2(c3cc(C#CC4(O)CCCCCC4)ccc31)[C@H](C(=O)N1CCN(c3ncccn3)CC1)[C@H]1C(=O)O[C@H](c3ccccc3)[C@H](c3ccccc3)N1[C@@H]2c1ccccc1OCCO`, the composite z-score was 1.04. Next, `COc1ccc(C(=O)Nc2cccc(CN3C(=O)[C@@]4(O[C@@H](CC(=O)N(CCO)Cc5ccccc5)[C@H]([Si](C)(C)c5ccc(OC)cc5)[C@H]4C)c4ccccc43)c2)cc1`: 0.8; `COCCOC(=O)N1C(=O)[C@@]2(c3cc(C#CCNC(N)=O)ccc31)[C@H](c1ccc(O)cc1)N1[C@H](c3ccccc3)[C@H](c3ccccc3)OC(=O)[C@H]1[C@@H]2C(N)=O`: -1.99; `O=C1C2C=CC(C(O)c3cccc(O)c3)N(Nc3ccccc3)C2C(=O)N1c1ccccc1` (stereo not given): -0.525.

As to `COc1ccc([Si](C)(C)[C@@H]2[C@@H](CC(=O)N3Cc4ccccc4C[C@H]3CO)O[C@]3(C(=O)N(c4ccccc4)c4ccccc43)[C@H]2C)cc1`, the composite z-score amounted to 1.71.

In turn, `COc1ccc(C(O)C2C=CC3C(=O)N(c4ccccc4)C(=O)C3N2Nc2ccccc2F)cc1` (stereo not given) registered a composite z-score of 0.164. The same measure for `COCCOC(=O)N1C(=O)[C@@]2(c3cc(C#CCC(C(=O)OC)C(=O)OC)ccc31)[C@H](c1ccc(O)cc1)N1[C@H](c3ccccc3)[C@H](c3ccccc3)OC(=O)[C@H]1[C@@H]2C(=O)NC[C@H](O)c1ccccc1`: 0.171. `COCC(=C=CC[C@H](O)c1cccc(OCCO)c1)C[C@H](O)COCc1ccccc1` gave a composite z-score of 0.546. Next, `C=C(C)[C@@H]1CC=C(C(O)C2C=CC3C(=O)N(c4ccccc4)C(=O)C3N2Nc2ccc(C#N)cc2)CC1` (stereo not given in full): 0.35; `COc1ccc(NC(=O)O[C@H]2[C@@H]3OC(=O)[C@H](Cc4cccc(Br)c4)C/C=C/C[C@@H](Cc4cccc(Br)c4)C(=O)O[C@H]3[C@@H](OC)O[C@@H]2CO)cc1`: 0.331; `C=C(/C(=C/C[C@H](OC(=O)c1ccncc1)c1cccc(OCCO)c1)c1cnc2ccccc2c1)C(C)C`: 1.85. The compound `CS(=O)(=O)CCOC(=O)C1=CC(CCCO)=CC(C2CC2)N(Cc2cccc(OC(F)(F)F)c2)C=C1C(=O)OCCS(C)(=O)=O` (stereo not given) returned a composite z-score of -0.0678.

Turning to `NC(=O)[C@H]1[C@@H]2C(=O)O[C@@H](c3ccccc3)[C@@H](c3ccccc3)N2[C@@H](c2ccc(O)cc2)[C@]12C(=O)Nc1ccc(C#CC3=CCCCC3)cc12`, the composite z-score amounted to 0.186.

In turn, `[N-]=[N+]=NCc1ccccc1[C@@H]1OC(c2ccc(OCCCO)cc2)=N[C@]1(Cc1ccccc1)C(=O)NCCN1CCOCC1` had a composite z-score of 0.512. Next, `COc1cc(C(O)C2C=CC3C(=O)N(Cc4ccccc4)C(=O)C3N2n2cnnc2)cc(OC)c1OC` (stereo not given): -0.127; `C=CCN1C(=O)[C@@]2(O[C@@H](CCO)[C@H]([Si](C)(C)c3ccc(OC)cc3)[C@H]2C)c2cc(N3CCOC3=O)ccc21`: -0.355. Next, `CC(C)[C@H]1NC(=O)[C@@]23C(=O)N[C@@H](Cc4ccccc4)C2[C@H](C)[C@@]2(C)O[C@H]2C3/C=C/C/C=C\CNC(=O)[C@H](Cc2ccccc2)NC1=O` (stereo not given in full): 0.877. Turning to `O=C1C2C=CC(C(O)c3ccco3)N(Nc3ccccc3)C2C(=O)N1c1ccccc1` (stereo not given), the composite z-score is -0.569. The same measure for `CC(C)C[C@@H]1NC(=O)[C@@]23C(=O)N[C@@H](Cc4ccccc4)C2[C@H](C)[C@@]2(C)O[C@H]2C3/C=C/C/C=C\CNC(=O)[C@@H](C)NC1=O` (stereo not given in full): 0.33. For the compound `CCN(CC)c1ccc(N2CC=CC34O[C@@H]5/C=C\CCC(C)OC(=O)C5[C@H]3C(=O)N(C(C)CO)[C@@H]4C2=O)cc1` (stereo not given in full), the composite z-score is 0.07. The compound `CO[C@H]1O[C@H](CO)[C@@H](OC(=O)c2ccc(Br)cc2)[C@@H]2OC(=O)[C@H](Cc3ccccc3)C/C=C/C[C@@H](Cc3ccccc3)C(=O)O[C@@H]12` yielded a composite z-score of 0.413. For `CC(C)C(CO)N1C(=O)[C@@H]2[C@H]3C(=O)OCC=C[C@H]3OC23C=CCN(C(C)(C)C)C(=O)[C@@H]13` (stereo not given in full), the composite z-score was -0.122. Next, `[N-]=[N+]=Nc1ccccc1C[C@]1(C(=O)O)N=C(c2ccc(OCCCO)cc2)O[C@H]1c1ccccc1N=[N+]=[N-]`: -0.359; `C=C(/C(=C/C[C@@H](OC(=O)c1ccncc1)c1cccc(OCCO)c1)c1cnc2ccccc2c1)C(C)C`: 1.27; `CCCNC(=O)[C@@]1(Sc2ccc(C)cc2)CC(=O)N(C(C)C)[C@@H]1c1ccc(CO)cc1I`: -0.719. Next, `C=CCNC(=O)[C@@H]1[C@H]2C(=O)O[C@H](c3ccccc3)[C@H](c3ccccc3)N2[C@H](c2ccc(OCCO)cc2)[C@@]12C(=O)N(C(=O)OCCOC)c1ccc(C#CCCO)cc12`: 0.916. For the compound `CCCCCCCCCCC(O)C1C=CC2C(=O)N(c3ccccc3)C(=O)C2N1Nc1ccccc1F` (stereo not given), the composite z-score was -1.47.

For `COC(=O)C1N=C(c2ccc(OCCCO)cc2)N(c2ccccc2)O1` (stereo not given), the composite z-score was determined as 0.981. The same measure for `COC(=O)[C@@]1(Cc2ccc(F)cc2)[C@H]2c3cc(C(=O)N4CCCC4)n(C)c3C[C@H]2CN1C(=O)c1ccccc1`: -0.662; for `O=C1C2C=CC(C(O)C=Cc3ccc([N+](=O)[O-])cc3)N(Nc3ccccc3)C2C(=O)N1c1ccccc1` (stereo not given): 0.505.

The record behind these values is PubChem BioAssay.
